Screening data deposited in PubChem by National Center for Advancing Translational Sciences (NCATS).
Cruzain Triton – blocks cruzain activity in presence of Triton detergent; P25779; purified cruzain, Z-FR-AMC fluorescence, 0.01% Triton; Potency, µM, for the others: max response, negative = inhibition, usual class: inhibitors; hit rate 0.43% among 200,000;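 further: plate controls were neutral wells for no effect and buffer without enzyme for full effect; nearly all actives have a fitted effect of over 40% in size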
Target sequence (P25779 123-467 limits assumed): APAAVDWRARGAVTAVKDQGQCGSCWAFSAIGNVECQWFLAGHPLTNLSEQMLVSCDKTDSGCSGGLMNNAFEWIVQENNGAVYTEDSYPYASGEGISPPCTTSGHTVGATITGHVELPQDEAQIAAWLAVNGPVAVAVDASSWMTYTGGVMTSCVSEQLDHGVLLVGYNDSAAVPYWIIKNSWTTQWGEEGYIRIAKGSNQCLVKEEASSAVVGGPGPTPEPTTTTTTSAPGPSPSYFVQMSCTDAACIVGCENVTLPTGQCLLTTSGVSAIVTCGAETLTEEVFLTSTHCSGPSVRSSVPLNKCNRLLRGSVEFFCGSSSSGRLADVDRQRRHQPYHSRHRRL
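Detergent-containing run (0.01% Triton X-100) in acetate buffer pH 5.5 with 5 mM DTT: enzyme at 1.5 nM final, 15 min compound preincubation at room temperature, then 2 uM Z-FR-AMC substrate. Activity taken as 60 s fluorescence increase at 360/450 nm.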
Cruzain inh noDet – cruzain (T. cruzi) inhibition without detergent; P25779; purified cruzain, Z-FR-AMC fluorescence, no detergent; Potency, µM, for inactives: max response, negative = inhibition, hits mostly inhibitors; hit rate 2.3% among 200,000; AID 1476;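 further: plate controls were enzyme without inhibitor for no effect and buffer without enzyme for full effect; nearly all actives have a fitted effect of over 40% in size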
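Detergent-free condition (0.00005% Triton X-100) in acetate buffer pH 5.5 with DTT. 1.5 nM enzyme and compound were pre-mixed 15 min, then 2 uM Z-FR-AMC substrate added; reaction progress from fluorescence change between first and third reads (60 s).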
Numbers without * were called inactive; ? = inconclusive. In the library only some 2.5% were active in any assay of this set; here they are far more common. The call rests on the fitted dose curve; in most records, active means well fitted curve in the direction sought with a large enough effect; inconclusive means small, poorly fitted or top-dose-only effect, or another doubt; inactive means no such curve, though single readings can be large; an effect the other way counts as inactive or inconclusive. Potency means the concentration at half of the fitted maximal effect.

SMILES | Cruzain Triton | Cruzain inh noDet
CC1=C(C(=O)Nc2ccccc2)C(c2cccc(Cl)c2)n2nc(SCC(=O)c3ccc(C)cc3)nc2N1 (stereo unspecified) | 1.6% | 3.8%
Cc1ccccc1CS(=O)(=O)c1nnc([C@H](CC(C)C)NC(=O)OC(C)(C)C)o1 | 12.6µM* | 25.1µM*
CN(C1CCCCC1)S(=O)(=O)c1ccc2c(c1)c(=O)c(C(=O)N1CCN(c3ccccc3)CC1)cn2C | -2.2% | 6.2%
COCC(=O)Nc1ccc(Nc2ccccc2)cc1 | 4.7% | 25.1µM*
CCOC(=O)c1ccc(-c2c(C)cc3oc(=O)cc(-c4ccccc4)c3c2C)cc1 | 2.8% | 4.47µM*
CN(C)c1ccc(CNC(=O)Cn2ccc3cc(S(=O)(=O)N4CCCCCC4)ccc32)cc1 | -4.9% | -12.0%
O=C(c1cc2sccc2n1Cc1ccc(F)cc1)N1CCN(c2nc3ccccc3s2)CC1 | -1.8% | 12.6µM*
Cc1cc2ccccc2n1CCNC(=O)C1CCCCC1 | -4.5% | 0.3%
c1ccc(-c2nccc(-c3ccc(-n4cnc5ccccc54)cc3)n2)cc1 | -1.7% | 15.8µM*
Cc1ccc(N2C(=O)CSC23C(=O)N(CC(=O)Nc2ccc(C(C)C)cc2)c2ccccc23)cc1C (stereo unspecified) | -5.5% | ?
O=C(COc1ccc(F)cc1)Nc1nnc(SCc2cc(=O)n3ccccc3n2)s1 | 1.5% | 0.8%
COc1ccc(NC(=O)c2c(C)oc3ccc(O)c(CN4CCCCCC4)c23)cc1Cl | -7.1% | ?
Cc1cccc(C2=NN(c3ccc(Br)cc3)[C@@H](C(=O)N3CCOC3=O)[C@@H]2c2ccc(F)cc2)c1 | -14.2% | 17.8µM*
COc1c(C)cccc1C(=O)Nc1ccc(-c2nc3ccccc3s2)c(Cl)c1 | -1.9% | 1.0%
COc1cccc(/C=C/c2nc(C#N)c(N3CCC(C(N)=O)CC3)o2)c1 | 28.2µM* | ?
O=C(Nc1ccc(C(=O)N2CCN(c3ccccc3)CC2)cc1)c1nsc2ccccc12 | -1.0% | -28.7%
N=C1[C@@H](O)[C@]2(I)c3ccccc3N3C(=N)[C@H](O)[C@@H]4c5ccccc5N1[C@@H]4[C@@H]32 | -3.0% | -1.2%
Cc1ccc(-n2c3nc(=O)n(C)c(=O)c-3cc3ccccc32)c(C)c1 | 8.2% | -9.7%
COc1ccc(/C=C/C(=O)Oc2cccc(/C=N/NC(=O)c3cccc(F)c3)c2)cc1 | 0.6% | ?
O=C1C2=C(Nc3ccccc3SC2c2ccccc2C(F)(F)F)c2ccccc21 (stereo unspecified) | -7.8% | ?
CCNc1ncc2nc(-c3cccs3)c(=O)n(CCc3ccccc3)c2n1 | -3.7% | -7.1%
CN(C)c1ccc(CNC(=O)C2CCN(C(=O)c3ccc(-n4ccc5ccccc54)s3)CC2)cc1 | -3.1% | 9.9%
Cc1cc(C)c2sc(NNC(=O)c3ccc(S(=O)(=O)N4CCc5ccccc5C4)cc3)nc2c1 | 4.1% | 6.31µM*
Cc1ccc(-c2nnc(Nc3cccc(Cl)c3)c3ccccc23)cc1S(=O)(=O)N1CCCCC1 | -2.3% | 7.94µM*
O=C(Nc1ccc2nc(-c3ccco3)c(-c3ccco3)nc2c1)N1CCCCCC1 | 14.1µM* | 2µM*
SMILES | Cruzain Triton | Cruzain inh noDet
Cc1nc2ccccn2c(=O)c1NC(=O)c1ccc(F)c(F)c1 | -1.1% | -13.3%
O=C1CN(C(=O)c2ccc(S(=O)(=O)N3CCCC3)cc2)C(c2ccc(F)cc2)c2cc(Br)ccc2N1 (stereo unspecified) | -2.1% | -8.8%
COc1ccc(C(=O)NC(=S)Nc2cc3oc4ccccc4c3cc2OC)cc1 | -3.2% | 7.94µM*
CCOc1ccc(CNC(=O)C2=Cc3cccc(OC)c3OC2)cc1 | -3.3% | 4.9%
C/C(=N/NC(=O)c1cc(-c2cccc([N+](=O)[O-])c2)n[nH]1)c1ccc(Cl)cc1 | 0.0% | 6.31µM*
Cc1ccc(NC(=O)CC2SC(=NCC3CCCO3)NC2=O)cc1Cl (stereo unspecified) | 0.6% | -5.1%
O=C(CSc1nc2cc(Cl)ccc2c(=O)n1Cc1ccco1)Nc1ccc(S(=O)(=O)N2CCOCC2)cc1 | -4.8% | ?
COc1ccc(/C=C/c2nnc(NC(=O)COc3cccc(C)c3)s2)cc1 | 1.6% | 12.6µM*
CC(C)CN(C#N)c1nc(N2CCOCC2)nc(N2CCOCC2)n1 | 2.5% | 19.3%
COc1ccccc1N1CCN(c2cc(C)nc3c(-c4ccc(Cl)cc4)c(C)nn23)CC1 | 0.7% | -5.8%
O=C(Nc1cccc(Cl)c1Cl)c1ccc2c(c1)N(Cc1cccc(Cl)c1)C(=O)c1ccccc1S2(=O)=O | 7.5% | 3.98µM*
CCn1cnc2scc(-c3ccccc3)c2c1=O | 4.2% | -11.2%
Cc1cc(=O)oc2c(CN(CC(C)C)CC(C)C)c(O)ccc12 | 25.1µM* | ?
CC(Sc1nnc(NC(=O)c2cc3ccccc3oc2=O)s1)c1ccccc1 (stereo unspecified) | 6.4% | 12.6µM*
Cc1ccc(CNC(=O)Cc2csc(Nc3nc(=S)[nH]c4ccccc34)n2)cc1 | -0.7% | 10µM*
CCN(CC)c1ccc(NC(=O)C(NS(=O)(=O)c2cccs2)C(C)C)c(C)c1 (stereo unspecified) | 6.3% | -0.1%
Cc1ccccc1CSc1cn(CC(=O)N2CCCCCC2)c2ccccc12 | -8.5% | -8.2%
CCc1nn(CC(=O)NCc2ccco2)c(=O)c2cc3cc(F)ccc3n12 | 0.5% | -11.7%
COc1ccc(NC(=O)c2ccc(-c3nc(COc4ccccc4)c(C)o3)cc2)cc1 | -1.6% | 2.1%
O=S(=O)(c1ccc(F)cc1)n1ccc(-c2cccc(OCc3c(F)cccc3Cl)c2)n1 | 10.4% | -11.6%
COc1cccc(-c2nc(-c3ccccc3)[nH]c(=O)c2C#N)c1 | 5.3% | -7.9%
CCOC(=O)C1=c2s/c(=C\c3cccnc3)c(=O)n2C(N)=C(C(=O)OC)C1c1cccnc1 (stereo unspecified) | -7.5% | 14.2%
c1cc2c3c(c1)ccc1cccc(c13)C2 | 3.5% | -3.7%
Nc1nc(SCC(=O)NCc2ccc(F)cc2)[nH]c(=O)c1NC(=O)c1ccc(Cl)cc1 | 1.7% | 25.1µM*
CC(=O)c1c(C)[nH]c(C(=O)CSc2nnc(-c3ccccc3)n2Cc2ccc3c(c2)OCO3)c1C | 2.6% | 11.6%
SMILES | Cruzain Triton | Cruzain inh noDet
COc1ccc(/C=N/Nc2ccccc2)cc1Cn1nc(C)c([N+](=O)[O-])c1C | 3.4% | 12.6µM*
O=C(COc1ccc2ccccc2c1)Nc1nc2ccccc2[nH]1 | 1.4% | 25.1µM*
CCCCN(CC)C(=O)CSc1c2c(nc3ccc(Cl)cc13)CCCC2 | -15.4% | -3.6%
CCOc1ccccc1CNC(=O)CCc1c(C)nn(-c2ccc(N3CCCCC3)nn2)c1C | -5.8% | -5.5%
CC1CC(C)CN(c2ccc(C(=O)OCC(=O)NC3CCCc4ccccc43)cc2[N+](=O)[O-])C1 (stereo unspecified) | 1.2% | ?
COc1ccc(NC(=O)c2ccc3c(=O)n(Cc4ccco4)c(=S)[nH]c3c2)c(OC)c1 | -2.5% | ?
COc1cc(OC)c(NS(=O)(=O)c2c(C(=O)N3CCCCCC3)c(C)n(C)c2C)cc1Cl | -0.7% | ?
CCCCCSc1nc2sc3c(c2c(=O)n1-c1ccccc1)CCN(C(C)=O)C3 | -27.0% | ?
Cc1ccc(NC(=O)C(=O)NCC(c2cccnc2)N2CCc3ccccc3C2)cc1 (stereo unspecified) | -2.8% | -6.6%
CSc1cc(-c2ccccc2)n(Cc2ccc(Cl)cc2Cl)c(=O)c1C#N | 4.5% | 25.1µM*
CCOC(=O)Cn1c(=O)oc2cc(S(=O)(=O)N3CCN(c4cccc(C)c4C)CC3)ccc21 | -2.3% | -16.8%
